# According to PubChem BioAssay:
# The source made the active and inactive calls.
# Legend:
# [1] = system: Plasmodium falciparum Sir2 (PF13_0152, Sir2A); test: pfSir2 binders on small-molecule microarrays, primary screen, biochemical, small-molecule microarray, 635 nm fluorescence (AID 1098); conditions: small-molecule microarray binding, fluorescence 635 nm; higher = more signal;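 further: score merges spot fluorescence intensity with its signal-to-noise ratio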
# [2] = small-molecule microarray binders of probe aDKK1, primary screen, biochemical, biotinylated probe, 635/667 nm fluorescence (AID 1099); conditions: higher = more signal;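 further: score merges 667nm spot fluorescence with signal to noise across triplicate slides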
# [3] = small-molecule microarray binders of probe aCHRDL2, primary screen, biochemical, biotinylated probe, 635/667 nm fluorescence (AID 1100); conditions: higher = more signal
# [4] = splicing luciferase reporter signal modulators, primary screen, spliceosome inhibition project, cell-based, HEK293, splice +/- reporter (AID 1101); conditions: luminescence, 24 h, higher = more signal, called active from +8 up or from −8 down;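 further: HEK293 cells carrying a splicing-competent luciferase reporter gene; test concentration not given here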
# [5] = target: Fibroblast growth factor 10 (Homo sapiens) (UniProt O15520); test: FGF10 binders on small-molecule microarrays, primary screen, biochemical, small-molecule microarray, 635 nm fluorescence (AID 1102); conditions: FGF10 binding, fluorescence 635 nm, higher = more signal
# Fibroblast growth factor 10 (Homo sapiens), sequence (O15520 whole entry, looked up): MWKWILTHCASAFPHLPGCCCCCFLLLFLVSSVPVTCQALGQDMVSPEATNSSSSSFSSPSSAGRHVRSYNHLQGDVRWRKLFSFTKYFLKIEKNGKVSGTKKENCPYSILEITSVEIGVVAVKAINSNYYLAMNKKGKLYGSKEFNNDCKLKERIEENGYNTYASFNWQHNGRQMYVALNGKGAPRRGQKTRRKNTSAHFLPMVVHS
# [6] = system: glycogen synthase kinase-3 (GSK3A per assay name; protocol says GSK3B); test: GSK3 binders on small-molecule microarrays, primary screen, biochemical, small-molecule microarray, 635 nm fluorescence, GSK3A (AID 1103); conditions: small-molecule microarray binding, fluorescence 635 nm; higher = more signal; further: the record names both GSK3A and GSK3B
# [7] = target: Epidermal growth factor receptor (Homo sapiens) (UniProt P00533); test: EGFR binders on small-molecule microarrays, primary screen, biochemical, small-molecule microarray, 635 nm fluorescence (AID 1104); conditions: EGFR binding, higher = more signal;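 further: score merges 667 nm emission intensity with spot signal to noise over triplicate slides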
# Epidermal growth factor receptor (Homo sapiens), sequence (P00533 whole entry, looked up): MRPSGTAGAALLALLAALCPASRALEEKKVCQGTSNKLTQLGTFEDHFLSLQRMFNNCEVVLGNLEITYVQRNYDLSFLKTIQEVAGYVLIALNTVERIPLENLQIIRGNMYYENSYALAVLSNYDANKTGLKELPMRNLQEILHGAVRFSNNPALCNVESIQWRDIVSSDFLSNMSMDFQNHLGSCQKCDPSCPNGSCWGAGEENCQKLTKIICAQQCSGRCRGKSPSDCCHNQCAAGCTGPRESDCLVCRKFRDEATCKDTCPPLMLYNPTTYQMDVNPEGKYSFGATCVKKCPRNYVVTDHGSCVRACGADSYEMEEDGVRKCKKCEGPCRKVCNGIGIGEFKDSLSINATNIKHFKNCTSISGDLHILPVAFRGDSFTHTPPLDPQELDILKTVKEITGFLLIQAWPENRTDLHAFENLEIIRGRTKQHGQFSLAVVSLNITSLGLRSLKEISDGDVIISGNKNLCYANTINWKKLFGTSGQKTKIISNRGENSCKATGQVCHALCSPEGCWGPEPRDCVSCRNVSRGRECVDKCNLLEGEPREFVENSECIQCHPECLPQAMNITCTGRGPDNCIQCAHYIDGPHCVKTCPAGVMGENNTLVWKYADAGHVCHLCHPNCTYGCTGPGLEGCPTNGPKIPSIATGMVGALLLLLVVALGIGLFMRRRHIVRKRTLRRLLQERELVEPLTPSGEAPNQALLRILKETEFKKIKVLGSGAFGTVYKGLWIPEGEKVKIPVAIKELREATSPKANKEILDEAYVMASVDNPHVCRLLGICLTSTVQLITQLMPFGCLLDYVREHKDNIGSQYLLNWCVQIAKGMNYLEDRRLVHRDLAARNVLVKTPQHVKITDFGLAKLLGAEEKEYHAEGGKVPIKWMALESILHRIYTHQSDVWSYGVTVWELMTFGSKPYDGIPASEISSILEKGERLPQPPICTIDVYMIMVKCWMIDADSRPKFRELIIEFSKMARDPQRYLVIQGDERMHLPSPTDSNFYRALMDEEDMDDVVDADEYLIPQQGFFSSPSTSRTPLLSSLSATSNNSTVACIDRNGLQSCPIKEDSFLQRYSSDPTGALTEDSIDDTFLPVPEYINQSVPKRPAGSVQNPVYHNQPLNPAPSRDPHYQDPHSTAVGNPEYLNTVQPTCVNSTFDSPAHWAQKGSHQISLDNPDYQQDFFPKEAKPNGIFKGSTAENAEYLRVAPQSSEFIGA
# [8] = target: Follistatin-related protein 3 (Homo sapiens) (UniProt O95633); test: FSTL3 binders on small-molecule microarrays, primary screen, biochemical, small-molecule microarray, 635 nm fluorescence (AID 1105); conditions: FSTL3 binding, higher = more signal;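 further: score merges emission near 667 nm and signal to noise per printed spot across three slides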
# Follistatin-related protein 3 (Homo sapiens), sequence (O95633 whole entry, looked up): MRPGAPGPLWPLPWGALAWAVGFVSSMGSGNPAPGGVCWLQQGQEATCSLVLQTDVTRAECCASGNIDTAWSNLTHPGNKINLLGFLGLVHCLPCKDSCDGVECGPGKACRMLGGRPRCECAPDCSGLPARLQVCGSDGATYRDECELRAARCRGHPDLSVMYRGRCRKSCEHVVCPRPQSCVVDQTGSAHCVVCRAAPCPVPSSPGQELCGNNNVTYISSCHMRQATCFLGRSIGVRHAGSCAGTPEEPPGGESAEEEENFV
# [9] = target: Dickkopf-related protein 1 (Homo sapiens) (UniProt O94907); test: DKK1 binders on small-molecule microarrays, primary screen, biochemical, small-molecule microarray, 635 nm fluorescence scan (AID 1106); conditions: DKK1 binding, higher = more signal;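 further: score merges emission near 667 nm with signal to noise over three replicate slides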
# Dickkopf-related protein 1 (Homo sapiens), sequence (O94907 whole entry, looked up): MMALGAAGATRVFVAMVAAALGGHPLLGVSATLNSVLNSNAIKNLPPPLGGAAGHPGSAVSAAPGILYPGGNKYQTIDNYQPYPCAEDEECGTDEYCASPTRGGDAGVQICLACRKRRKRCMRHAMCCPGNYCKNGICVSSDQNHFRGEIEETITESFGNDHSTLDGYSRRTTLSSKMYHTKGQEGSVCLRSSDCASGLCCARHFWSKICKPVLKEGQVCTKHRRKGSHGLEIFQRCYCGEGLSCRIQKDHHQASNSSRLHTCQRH
# [10] = system: Inhibin beta A chain (activin A); test: INHBA (activin A) binders on microarrays, primary screen, biochemical, small-molecule microarray, 635 nm fluorescence scan (AID 1107); conditions: small-molecule microarray binding, higher = more signal;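 further: mouse activin A protein probed at 4.33 µg/mL on printed slides; score merges bound-protein fluorescence near 667 nm with spot signal-to-noise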
# [11] = system: Human papillomavirus type 1a protein E7 (residues 44-93); test: HPV1a E7 fragment binders on microarrays, primary screen, biochemical, small-molecule microarray, residues 44-93, 635 nm fluorescence (AID 1108); conditions: small-molecule microarray binding, fluorescence 635 nm; higher = more signal;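 further: E7 fragment applied at 1 µg/mL in TBST for 1 h at 4 C; score combines spot fluorescence with its signal to noise ratio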
# [12] = modulators of HCV replicon luciferase signal, primary screen, HCV replication inhibitor project, Huh7 cells, luciferase reporter (AID 1109); conditions: 48 h, higher = more signal;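 further: huh7 hepatoma cells harbouring a luciferase neomycin HCV replicon reporter; luciferase luminescence as measure of HCV replicon replication; test concentration not given here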
# [13] = target: Left-right determination factor 2 (Homo sapiens) (UniProt O00292); test: LEFTY2 binders on small-molecule microarrays, primary screen, biochemical, small-molecule microarray, 635 nm fluorescence scan (AID 1110); conditions: LEFTY2 binding, higher = more signal
# Left-right determination factor 2 (Homo sapiens), sequence (O00292 whole entry, looked up): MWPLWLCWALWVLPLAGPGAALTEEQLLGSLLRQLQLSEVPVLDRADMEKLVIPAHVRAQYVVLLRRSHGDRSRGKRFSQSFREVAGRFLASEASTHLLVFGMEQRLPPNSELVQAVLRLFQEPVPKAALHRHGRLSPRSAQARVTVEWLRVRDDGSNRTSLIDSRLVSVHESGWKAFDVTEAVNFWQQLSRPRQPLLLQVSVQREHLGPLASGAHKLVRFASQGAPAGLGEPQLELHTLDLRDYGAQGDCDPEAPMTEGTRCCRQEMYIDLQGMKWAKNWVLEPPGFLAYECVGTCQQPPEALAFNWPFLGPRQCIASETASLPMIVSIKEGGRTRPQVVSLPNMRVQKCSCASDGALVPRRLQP
# [14] = target: Calmodulin-1 (Homo sapiens) (UniProt P0DP23); test: CALM1 binders on microarrays, EGTA buffer, profiling panel, biochemical, small-molecule microarray, Cy5-labelled CALM1 (AID 1111); conditions: Cy5-CALM1 binding fluorescence, higher = more signal;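 further: labelled calmodulin applied in Tris saline Tween buffer holding calcium plus EGTA and DTT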
# [15] = target: Calmodulin-1 (Homo sapiens) (UniProt P0DP23); test: calcium-bound CALM1 binders on microarrays, profiling panel, artefact control for SMM control-protein annotation, biochemical, small-molecule microarray, Cy5-labelled CALM1, plus calcium (AID 1112); conditions: Cy5-CALM1 binding fluorescence, higher = more signal;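 further: score merges spot fluorescence with signal to noise from triplicate slides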
# [16] = small-molecule microarray binders of probe aWnt5a, primary screen, biochemical, biotinylated probe, 635/667 nm fluorescence (AID 1113); conditions: higher = more signal;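 further: score merges 667 nm fluorescence intensity with signal-to-noise per printed feature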
# [17] = small-molecule microarray binders of probe aShh, primary screen, biochemical, biotinylated probe, 635/667 nm fluorescence (AID 1114); conditions: higher = more signal;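 further: probe is biotin-labelled aShh protein from a stem cell growth factor screen; measures binding of labelled protein to compounds printed on the slide; score merges feature fluorescence at 667 nm with signal-to-noise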
# [18] = small-molecule microarray binders of probe aNog, primary screen, biochemical, biotinylated probe, 635/667 nm fluorescence (AID 1115); conditions: higher = more signal;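 further: probe is biotinylated aNog protein used at 0.15 µg/mL for 1 h at 4 C; z-score combines 667 nm fluorescence of each spot with its signal to noise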
# [19] = target: Torsin-1A-interacting protein 1 (Homo sapiens) (UniProt Q5JTV8); test: LAP1 binders from COS7 cell lysate, primary screen, small-molecule microarray, 635/667 nm fluorescence (AID 1116); conditions: COS7-hLAP1 lysate binding, 635 nm fluorescence, higher = more signal
# Torsin-1A-interacting protein 1 (Homo sapiens), sequence (Q5JTV8 whole entry, looked up): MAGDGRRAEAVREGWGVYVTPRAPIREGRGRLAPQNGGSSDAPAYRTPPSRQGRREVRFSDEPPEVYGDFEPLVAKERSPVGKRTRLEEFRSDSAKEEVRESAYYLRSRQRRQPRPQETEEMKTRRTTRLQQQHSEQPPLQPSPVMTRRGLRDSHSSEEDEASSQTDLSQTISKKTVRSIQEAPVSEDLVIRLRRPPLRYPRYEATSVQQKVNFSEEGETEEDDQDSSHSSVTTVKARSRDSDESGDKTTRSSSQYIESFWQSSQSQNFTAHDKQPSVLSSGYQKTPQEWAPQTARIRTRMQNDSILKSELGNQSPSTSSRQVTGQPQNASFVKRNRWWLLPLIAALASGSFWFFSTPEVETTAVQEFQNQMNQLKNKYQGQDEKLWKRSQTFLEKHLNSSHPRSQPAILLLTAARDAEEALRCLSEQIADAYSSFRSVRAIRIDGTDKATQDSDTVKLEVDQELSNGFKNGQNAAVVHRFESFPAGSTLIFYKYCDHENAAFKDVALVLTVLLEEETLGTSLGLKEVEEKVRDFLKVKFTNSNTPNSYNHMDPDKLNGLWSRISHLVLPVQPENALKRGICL
# [20] = target: Alpha-bungarotoxin (Bungarus multicinctus) (UniProt P60615); test: alpha-bungarotoxin binders on microarray, profiling panel, artefact control for SMM control protein annotation, biochemical, small-molecule microarray, Alexa647 label, 635/667 nm fluorescence (AID 1117); conditions: alpha-BTX-A647 binding fluorescence, higher = more signal
# Alpha-bungarotoxin (Bungarus multicinctus), sequence (P60615 whole entry, looked up): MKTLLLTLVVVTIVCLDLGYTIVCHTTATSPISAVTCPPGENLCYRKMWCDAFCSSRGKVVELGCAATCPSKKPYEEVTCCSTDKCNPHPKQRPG
Structure (SMILES),composite z-score [1],composite z-score [2],composite z-score [3],z-score [4],composite z-score [5],composite z-score [6],composite z-score [7],composite z-score [8],composite z-score [9],composite z-score [10],composite z-score [11],z-score [12],composite z-score [13],composite z-score [14],composite z-score [15],composite z-score [16],composite z-score [17],composite z-score [18],composite z-score [19],composite z-score [20]
CC(C)[Si](C#CCCCC#N)(Oc1ccccc1Br)C(C)C,0.436,-0.288,-0.536,-0.542 (inactive),0.361,0.693,0.216,0.58,-0.108,0.32,0.845,-0.071,0.0224,-0.154,-0.159,-0.0512,-0.0553,-0.213,0.528,0.453
[N-]=[N+]=Nc1ccccc1[C@H]1OC(c2ccc(OCCCO)cc2)=N[C@@]1(CCS(=O)(=O)c1ccccc1)C(=O)NCc1ccccc1,0.91,0.812,0.988,-0.431 (inactive),1.18,1.32,0.258,1.14,0.584,1.05,1.46,-0.242,0.565,0.937,0.338,0.153,0.0723,-0.487,1.06,0.785
COCCCNC(=O)[C@@H]1c2ccccc2C(=O)N(Cc2ccccc2)[C@H]1c1ccc(CO)cc1,0.698,0.698,0.655,-0.403 (inactive),0.223,0.437,0.851,0.197,0.549,0.353,0.364,-0.719,0.221,-0.448,0.004,0.0215,0.131,-0.69,1.32,-0.222
C=CCOC(=O)[C@H]1[C@@H]2C(=O)O[C@@H](c3ccccc3)[C@@H](c3ccccc3)N2[C@@H](c2ccc(OCCOC(=O)[C@@H]3C[C@@H]4C(=O)N5CCC[C@H]5C(=O)N4[C@@H]3c3cccc(OCCO)c3)cc2)[C@]12C(=O)Nc1ccc(I)cc12,1.59,-0.214,-0.158,0.0567 (inactive),1.42,1.15,0.702,1.39,1.2,0.76,1.39,-1.46,0.872,0.784,-0.0883,-0.0758,0.0098,0.935,-0.571,1.39
O=C1NC(=O)C2C1C=CC(C(O)c1ccc(I)cc1)N2Nc1ccc(Cl)cc1Cl (stereo not given),1.03,0.418,1.08,-1.09 (inactive),0.41,0.782,-0.079,0.425,-0.235,0.871,1.36,-0.644,-0.562,1.84,0.99,-0.0236,-0.0056,1.66,1.05,1.1
CCCCCN1CC=CC23O[C@@H]4C=CCOC(=O)[C@@H]4[C@H]2C(=O)N(C(C)CO)[C@@H]3C1=O (stereo not given in full),1.4,-0.162,0.381,1.03 (inactive),-0.571,-0.831,-1.44,-1.25,-0.693,-0.469,-0.967,1.01,-1.39,-0.0225,-0.0583,-0.176,-0.0146,1.04,-0.901,-0.394
CCCC(=O)N(CCc1c[nH]c2ccccc12)[C@@H]1CC(C(=O)NCCO)=C[C@H](Oc2c(I)cc(CO)cc2OC)[C@H]1O,-0.575,-0.334,-0.516,-0.125 (inactive),-0.0122,-0.431,0.164,0.0027,0.404,0.181,0.434,0.354,0.362,-0.0781,-0.36,-0.129,-0.221,-0.234,0.0957,-0.0162
CCCCC(=C=CC[C@@H](O)c1cccc(OCCO)c1)C[C@@H](O)c1ccccn1,1.6,-0.132,-0.387,-0.123 (inactive),1.06,0.839,-0.181,1.07,0.168,0.869,1.35,-0.617,0.229,1.16,-0.946,-0.0735,-0.0553,0.144,1.25,1.16
O=C1OCCC=C[C@H]2OC34C=CCN(c5ccc(Cl)cc5)C(=O)[C@H]3N(CCCO)C(=O)[C@@H]4C12 (stereo not given in full),-0.41,-0.227,0.0093,-1.29 (inactive),0.0364,-1.4,-0.522,-0.181,-0.455,1.52,-0.726,-1.04,-0.131,0.0745,0.168,-0.182,-0.186,0,-0.421,0.275
C=CC[C@]12N=C(c3ccc(OCCCO)cc3)O[C@H]1c1ccccc1N(CCS(=O)(=O)c1ccccc1)C2=O,1.43,0.419,0.777,-2.04 (inactive),0.374,1.3,0.595,1.11,0.694,1.26,1.41,-2.26,0.559,1.17,0.289,0.0775,0.54,-0.484,0.863,1.02
[N-]=[N+]=Nc1ccccc1[C@H]1OC(c2ccc(OCCCO)cc2)=N[C@@]1(Cc1ccccc1)C(=O)N1CCOCC1,1.43,1.14,1.08,0.439 (inactive),1.31,0.921,0.73,1.07,0.477,1.11,1.1,-2.37,0.103,2.25,0.937,-0.0748,0.886,0.88,1.32,1.73
O=C1C2C=CC(C(O)COCc3ccccc3)N(Nc3ccc([N+](=O)[O-])cc3)C2C(=O)N1c1ccccc1 (stereo not given),1.06,0.735,0.889,-1.44 (inactive),1.05,1.32,0.42,1.22,0.111,0.976,1.44,-1.36,0.308,0.823,-0.432,0.0317,0.213,0.525,0.548,1.31
C=C(CCCC)/C(=C/C[C@H](OC(C)=O)c1ccccc1OCCO)c1cnc2ccccc2c1,0.593,-0.278,-0.114,1.81 (inactive),0.931,-0.0183,0.0674,0.747,0.277,1.52,0.984,-2.75,0.0641,-0.0602,-0.796,-0.0718,-0.0709,-0.327,0.469,0.887
COc1ccc([Si](C)(C)[C@@H]2[C@@H](CCn3cc([C@H](O)c4ccccc4)nn3)O[C@]3(C(=O)N(Cc4cccc(N5CCC5=O)c4)c4ccccc43)[C@H]2C)cc1,0.647,-0.386,-0.0143,1.41 (inactive),0.483,-0.502,0.0403,-0.304,0.589,0.521,-0.206,-2.78,0.187,-0.15,-0.263,-0.0919,-0.0035,-0.0211,0.392,0.0808
O=C1[C@H]2C=C(Br)[C@H](C[C@@H]2OCCCCCCO)[C@@]12CO2,1.21,-0.142,-0.0272,0.428 (inactive),-0.117,-0.363,-0.0491,-0.154,-0.0712,1.61,-1.01,-3.2,-0.057,-0.714,-1.44,-0.006,-0.106,-0.234,0.0589,-1.17
